Among the data in PubChem BioAssay (Tox21) are Potency and outcome values, retold here.

The target of experiment [1] is Estrogen receptor (Homo sapiens) (UniProt P03372). Kind of experiment: qHTS assay to identify small molecule agonists of the estrogen receptor alpha (ER-alpha) signaling pathway in the presence of an antagonist (AID 1259383; calls by dose curve; also: top concentration of the series differs between compounds; nearly all actives have a fitted effect of over 15% in size). Summed up:
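Luminescent ERE-luciferase reporter, VM7Luc4E2 cells (endogenous ER-alpha); 10.0nM ICI-182,780 final; 15-point compound titration; 22hr at 37C; ONE-Glo, 30min RT.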

A short description of experiment [2]: qHTS assay to identify small molecule agonists of the estrogen receptor alpha (ER-alpha) signaling pathway in the presence of an antagonist - cell viability counter screen (AID 1259386).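 Also: series mostly up to about 92 µM; cells exposed to compounds for 22 h at 37 °C before the viability read; nearly all actives have a fitted effect of over 30% in size.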 Summed up: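 Using estrogen-depleted VM7Luc4E2 cells, the 15-concentration compound series was applied together with 10.0nM ICI-182,780 and incubated 22hr at 37C/5% CO2. Cell viability was then scored by CellTiter-Fluor.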
(In general: Quantitative high-throughput screening tests each substance at several concentrations.)

Experiment [3] has as its target Progesterone receptor (Homo sapiens) (UniProt P06401). Nature of the experiment: qHTS assay to identify small molecule agonists of the progesterone receptor (PR) signaling pathway (AID 1346784; calls by dose curve; also: nearly all actives have a fitted effect of over 30% in size). In a few lines: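 Agonist mode, quantitative HTS format in a HEK 293T line expressing a UAS-controlled beta-lactamase reporter; 16 hr compound exposure at 37C in 2% charcoal-stripped FBS, then LiveBLAzer B/G FRET fluorescence.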

Experiment [4] shares this target. Kind of experiment: qHTS assay to identify small molecule antagonists of the progesterone receptor (PR) signaling pathway (AID 1346795; active = well fitted inhibition curve with a large enough effect in the signal ratio in the repeat runs, not every such curve was filed as active; the % refers to the signal ratio; also: potency is read from the fitted curve at half-maximal effect). In a few lines: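 HEK293T PR-UAS-bla reporter cells in charcoal-stripped serum (2%) received compound after a 6 hr settling period, followed by R5020 agonist at 1 nM final; 16 hr incubation preceded the FRET substrate step and fluorescence measurement.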

The nature of experiment [5]: qHTS assay to identify small molecule antagonists of the progesterone receptor (PR) signaling pathway - cell viability counter screen (AID 1346798). Also: series mostly up to about 92 µM; nearly all actives have a fitted effect of over 50% in size. Summed up:
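Same-well multiplex: after 16 hr at 37C with compound and R5020 stimulation, HEK293T cells carrying a UAS-bla reporter received LiveBLAzer substrate (2 hr RT), then CellTiter-Glo (30 min RT) for luminescent viability.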

Experiment [6] in a line: qHTS assay to identify small molecule agonists of the progesterone receptor (PR) signaling pathway - cell viability counter screen (AID 1346799; calls by dose curve; also: nearly all actives have a fitted effect of over 45% in size). Summed up: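 Counter screen for cytotoxicity: compound-treated PR-UAS-bla HEK293T cells (16 hr, 37C, 5% CO2) were assayed with CellTiter-Glo, luminescence measured after 30 min at room temperature.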
Experiment [7] is described as follows: qHTS assay to identify small molecule antagonists of the TGF-beta/Smad signaling pathway - cell viability counter screen (AID 1346824). Also: nearly all actives have a fitted effect of over 50% in size. In a few lines: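 SBE-bla HEK 293T cells, incubated overnight, then compound plus 0.25 ng/mL TGF-beta1 (stock added) for 5 hr at 37 C. Viability was read in the same wells by CellTiter-Glo luminescence after 30 min at room temperature.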

The nature of experiment [8]: qHTS assay to identify small molecule agonists of the TGF-beta/Smad signaling pathway - cell viability counter screen (AID 1346829). Also: top concentration of the series differs between compounds; nearly all actives have a fitted effect of over 45% in size. Summed up:
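SBE-bla HEK 293T cells plated overnight, compound exposure 5 hr at 37 C. Viability read in the same wells by CellTiter-Glo luminescence after 30 min at room temperature, following the beta-lactamase read.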

A short description of experiment [9]: qHTS assay to identify small molecule agonists or antagonists of the thyroid stimulating hormone receptor (TSHR) signaling pathway - wild type cell line counter screen (AID 1259384; calls by dose curve). In a few lines: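 Wild-type Hek293 cells, 800/well, 18 h at 37C, then compound with Ro20-1724 for 30 min RT. cAMP by HTRF (cAMP-d2/anti-cAMP cryptate), 1 h RT, fluorescence read. 15 concentrations, triplicates.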

Experiment [10] has as its target Thyrotropin receptor (Homo sapiens) (UniProt P16473). Kind of experiment: qHTS assay to identify small molecule antagonists of the thyroid stimulating hormone receptor (TSHR) signaling pathway (AID 1259385; calls by dose curve; also: nearly all actives have a fitted effect of over 20% in size). Summed up:
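TSHR-HEK293 cells (800/well) plated 18 h, then compounds with Ro20-1724 and TSH at 1.5 ng/mL final, 30 min at room temperature. cAMP quantified by HTRF (cAMP-d2/anti-cAMP-cryptate, 1 h); 15 concentrations in triplicate.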

The structures appear in SMILES notation. A number with no mark means an inactive call. Records with an inconclusive call do not appear. Activity calls are given as the source filed them. Unless noted, calls follow the shape of the dose curve; as a rule, active = well fitted curve in the direction sought with a large enough effect in the repeat runs; inconclusive = weak or mixed curves; inactive = no such curve, though single readings can be large; an effect the other way counts as inactive or inconclusive.

Chain of Estrogen receptor (Homo sapiens) (P03372 whole entry, looked up): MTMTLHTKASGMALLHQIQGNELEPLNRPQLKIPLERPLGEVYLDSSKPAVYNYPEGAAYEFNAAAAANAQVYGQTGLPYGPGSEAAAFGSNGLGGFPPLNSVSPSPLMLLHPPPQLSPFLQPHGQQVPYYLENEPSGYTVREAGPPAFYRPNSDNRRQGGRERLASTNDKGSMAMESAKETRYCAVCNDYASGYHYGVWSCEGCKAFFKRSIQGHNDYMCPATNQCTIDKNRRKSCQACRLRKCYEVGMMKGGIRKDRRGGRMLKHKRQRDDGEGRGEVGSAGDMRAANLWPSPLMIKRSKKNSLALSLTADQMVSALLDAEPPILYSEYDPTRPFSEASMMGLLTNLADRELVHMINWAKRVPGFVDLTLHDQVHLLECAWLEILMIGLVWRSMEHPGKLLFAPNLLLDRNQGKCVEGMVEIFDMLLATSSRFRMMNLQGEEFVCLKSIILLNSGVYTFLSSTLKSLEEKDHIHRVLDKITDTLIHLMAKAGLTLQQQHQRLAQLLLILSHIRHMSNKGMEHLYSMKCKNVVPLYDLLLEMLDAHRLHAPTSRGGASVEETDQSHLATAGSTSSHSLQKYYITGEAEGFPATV
Chain of Progesterone receptor (Homo sapiens) (P06401 whole entry, looked up): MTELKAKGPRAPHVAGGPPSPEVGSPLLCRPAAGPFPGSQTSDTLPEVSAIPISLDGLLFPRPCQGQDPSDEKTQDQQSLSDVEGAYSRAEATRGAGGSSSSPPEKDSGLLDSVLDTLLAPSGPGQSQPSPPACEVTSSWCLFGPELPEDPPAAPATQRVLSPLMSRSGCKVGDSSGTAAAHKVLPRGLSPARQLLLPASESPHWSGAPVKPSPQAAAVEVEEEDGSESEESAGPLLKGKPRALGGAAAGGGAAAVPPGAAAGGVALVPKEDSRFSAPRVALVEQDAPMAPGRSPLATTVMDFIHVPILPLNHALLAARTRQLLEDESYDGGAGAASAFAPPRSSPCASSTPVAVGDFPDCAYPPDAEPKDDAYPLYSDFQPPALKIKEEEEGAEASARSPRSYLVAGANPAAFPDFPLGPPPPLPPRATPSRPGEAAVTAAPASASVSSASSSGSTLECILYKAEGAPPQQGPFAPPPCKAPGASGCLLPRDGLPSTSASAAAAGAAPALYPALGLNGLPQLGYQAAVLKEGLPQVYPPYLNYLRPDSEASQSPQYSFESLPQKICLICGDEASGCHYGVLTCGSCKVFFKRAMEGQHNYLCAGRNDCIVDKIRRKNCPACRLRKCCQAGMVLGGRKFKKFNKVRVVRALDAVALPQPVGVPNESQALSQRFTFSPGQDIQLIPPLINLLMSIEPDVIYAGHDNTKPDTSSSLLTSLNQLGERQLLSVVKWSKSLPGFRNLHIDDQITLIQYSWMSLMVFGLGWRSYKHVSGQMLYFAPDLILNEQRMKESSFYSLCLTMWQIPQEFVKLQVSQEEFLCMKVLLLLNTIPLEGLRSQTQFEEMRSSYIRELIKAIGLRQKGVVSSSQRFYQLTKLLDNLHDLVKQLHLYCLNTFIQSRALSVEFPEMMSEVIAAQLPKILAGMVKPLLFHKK
Chain of Thyrotropin receptor (Homo sapiens) (P16473 whole entry, looked up): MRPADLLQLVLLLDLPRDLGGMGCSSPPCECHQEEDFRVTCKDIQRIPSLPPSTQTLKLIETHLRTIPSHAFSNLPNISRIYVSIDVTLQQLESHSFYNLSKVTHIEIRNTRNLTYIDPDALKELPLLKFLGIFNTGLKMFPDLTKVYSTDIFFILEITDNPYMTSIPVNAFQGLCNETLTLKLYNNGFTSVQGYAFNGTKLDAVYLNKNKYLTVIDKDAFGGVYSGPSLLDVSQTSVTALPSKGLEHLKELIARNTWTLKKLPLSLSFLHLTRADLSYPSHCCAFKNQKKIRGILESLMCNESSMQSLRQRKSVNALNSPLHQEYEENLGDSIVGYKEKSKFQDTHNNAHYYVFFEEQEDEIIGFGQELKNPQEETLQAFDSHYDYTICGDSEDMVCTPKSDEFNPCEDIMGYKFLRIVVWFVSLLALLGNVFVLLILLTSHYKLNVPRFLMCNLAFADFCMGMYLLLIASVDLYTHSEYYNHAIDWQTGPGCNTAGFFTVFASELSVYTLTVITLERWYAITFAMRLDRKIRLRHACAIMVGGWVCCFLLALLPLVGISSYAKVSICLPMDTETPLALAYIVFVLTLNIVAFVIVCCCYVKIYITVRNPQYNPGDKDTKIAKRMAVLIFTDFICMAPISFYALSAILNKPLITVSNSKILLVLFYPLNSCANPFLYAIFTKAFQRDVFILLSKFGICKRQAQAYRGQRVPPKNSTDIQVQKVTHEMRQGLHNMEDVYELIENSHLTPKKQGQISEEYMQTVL

As for `CC1=C(O)C(=O)CO1`, the Potency result in experiment [1], in experiment [3], in experiment [4] and in [6] was “inactive” each time. In addition, the result in [2], in [5], in experiment [7] and in experiment [8] was inactive.

With `Cc1nc2ccc(Cl)cc2[nH]1`, the Potency entry in experiment [1], in experiment [3], in experiment [4] and in [6] was “inactive” each time. Also, the molecule was called inactive in experiment [9], in [2], in [5], in experiment [7] and in experiment [8].

In the case of `NNC(=O)CCCCC(=O)NN`, the Potency result in [1], in [3], in experiment [4] and in experiment [6] was “inactive” each time. In addition, the outcome in [2], in experiment [5] and in experiment [7] was inactive.

As to `CC(=O)SC[C@@H](C)C(=O)N1CCC[C@H]1C(=O)N[C@@H](Cc1ccccc1)C(=O)O`, the Potency result in [1], in [3], in experiment [4] and in [6] was “inactive” each time. Besides, the molecule was called inactive in experiment [9], in experiment [5], in experiment [7] and in [8].

As to `CN(C)c1cc(NC(=O)CNC(C)(C)C)c(O)c2c1C[C@H]1C[C@H]3[C@H](N(C)C)C(=O)C(C(N)=O)=C(O)[C@@]3(O)C(=O)C1=C2O`, the Potency entry in [1], in [3], in experiment [4] and in experiment [6] was “inactive” in each case. The molecule was called inactive in experiment [9], in experiment [2], in experiment [5], in experiment [7] and in [8].

Take `C[C@@H](CN1CC(=O)NC(=O)C1)N1CC(=O)NC(=O)C1`: the Potency result in experiment [1], in experiment [3], in [4] and in experiment [6] was “inactive” in each case. Further, the result in experiment [2], in [5], in experiment [7] and in experiment [8] was inactive.

`CC(C)(C)c1ccc(N)cc1`: the Potency entry in [1], in experiment [3], in [4] and in [6] was “inactive” in each case. Besides, the outcome in experiment [2], in experiment [5], in experiment [7] and in [8] was inactive.

As for `CCCCCCC(O)CO` (centres undefined), the Potency entry in experiment [1], in experiment [3], in experiment [4] and in experiment [6] was “inactive” throughout. Also, the outcome in experiment [2], in experiment [5], in experiment [7] and in experiment [8] was inactive.

`O=C(O)COc1ccc2ccccc2c1`: the Potency result in experiment [1], in experiment [3], in experiment [4] and in [6] was “inactive” throughout. The outcome in experiment [2], in experiment [5], in experiment [7] and in experiment [8] was inactive.

As to `Cc1ccc(NC(N)=O)cc1`, the Potency result in experiment [1], in [3], in experiment [4] and in experiment [6] was “inactive” each time. For the same molecule, the molecule was called inactive in experiment [9], in experiment [2], in experiment [5], in [7] and in [8].

For `BrCCOc1ccccc1`, the Potency result in experiment [1], in experiment [3], in experiment [4] and in experiment [6] was “inactive” in each case. Further, the result in experiment [2], in experiment [5], in experiment [7] and in experiment [8] was inactive.

For `CN(C)CCc1c[nH]c2ccc(C[C@H]3COC(=O)N3)cc12`, the Potency entry in experiment [1], in experiment [3] and in [6] was “inactive” each time. Besides, the outcome in experiment [9], in experiment [10], in experiment [5], in [7] and in experiment [8] was inactive.

Regarding `CCOC(=O)[C@H](CCc1ccccc1)N[C@H]1CS[C@H](c2cccs2)CN(CC(=O)O)C1=O`, the Potency result in [1] and in experiment [6] was “inactive” throughout. Besides, the molecule was called inactive in experiment [9], in experiment [10], in experiment [7] and in experiment [8].

For `Cc1cc(C)c(C)c(C)c1`, the Potency result in experiment [1], in experiment [3], in experiment [4] and in experiment [6] was “inactive” throughout. For the same molecule, the outcome in [2], in experiment [5] and in experiment [8] was inactive.

On to `N#Cc1ccccc1C#N`, for which the Potency entry in [1], in [3], in experiment [4] and in experiment [6] was “inactive” in each case. For the same molecule, the outcome in [2], in experiment [5], in experiment [7] and in experiment [8] was inactive.

For the molecule `CC(CN1CC(=O)NC(=O)C1)N1CC(=O)NC(=O)C1` (centres undefined), the Potency entry in experiment [1], in [3], in experiment [4] and in [6] was “inactive” throughout. Besides, the outcome in [2], in [5], in experiment [7] and in experiment [8] was inactive.

As for `COC(=O)N/N=C/c1c[n+]([O-])c2ccccc2[n+]1[O-]`, the Potency result in experiment [1], in [3] and in experiment [4] was “inactive” throughout. Further, the outcome in experiment [9], in experiment [5], in experiment [7] and in experiment [8] was inactive.

For the molecule `CCOC(=O)CN1CCCC1=O`, the Potency result in experiment [1], in experiment [3] and in experiment [4] was “inactive” throughout. Besides, the result in experiment [2], in [5], in [7] and in [8] was inactive.

For `COc1cc(OC)cc(OC)c1`, the Potency result in experiment [1], in experiment [3], in experiment [4] and in [6] was “inactive” in each case. The outcome in experiment [2], in experiment [5] and in experiment [8] was inactive.

As to `Cc1ccccc1OCC(=O)O`, the Potency entry in [1], in experiment [3], in experiment [4] and in experiment [6] was “inactive” in each case. Besides, the result in [2], in experiment [5], in experiment [7] and in experiment [8] was inactive.

`C=CCOC(=O)CCCCCCCC`: the Potency result in experiment [1], in [3], in [4] and in experiment [6] was “inactive” in each case. For the same molecule, the result in experiment [2], in experiment [5] and in [8] was inactive.

For the molecule `COC(=O)c1c(C)cc(O)c(C)c1O`, the Potency result in experiment [1] and in [3] was “inactive” each time. Further, the outcome in experiment [2], in [5], in [7] and in [8] was inactive. The Potency in experiment [4] is 19.3 µM (active).

On to `CCCCCCCC(=O)N(C)C`, for which the Potency result in experiment [1], in [3], in experiment [4] and in experiment [6] was “inactive” each time. For the same molecule, the outcome in [2], in experiment [5], in experiment [7] and in experiment [8] was inactive.

For `Cc1cc2c(cc1CC(=O)c1sccc1S(=O)(=O)Nc1onc(C)c1Cl)OCO2`, the Potency entry in experiment [1], in [3], in experiment [4] and in experiment [6] was “inactive” each time. The result in [2], in experiment [5], in experiment [7] and in [8] was inactive.

Take `CO/N=C(\C(=O)O)c1csc(NC(=O)CCl)n1`: the Potency result in [1], in experiment [3], in experiment [4] and in experiment [6] was “inactive” each time. The outcome in [2] and in experiment [5] was inactive.

On to `CCOC(=O)c1ccc(N(C)C)cc1`, for which the Potency result in experiment [1], in experiment [3], in experiment [4] and in experiment [6] was “inactive” in each case. Besides, the result in experiment [2], in experiment [7] and in experiment [8] was inactive.
